PubChem BioAssay AID493084 (National Center for Advancing Translational Sciences (NCATS), 2011)
Out of some 360,000 compounds screened, about 650 (0.18%) were called active. Shown is part of a subset that was picked to be rich in actives. Unmarked numbers belong to inactive results. Rule as the data show it: active = activation above about 30%; inactive = the rest.

The compounds below were run against Thyrotropin-releasing hormone receptor (Homo sapiens) (UniProt P34981) (assay: qHTS for Small Molecule Agonists and Allosteric Enhancers of Human TRH Receptor: Primary Screen for Agonists.). Settings: TRHR cells, calcium flux fluo-8, FDSS agonist mode; at 2 µM; stronger effect = higher value.
How it was run: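 Read-out: compound-evoked intracellular calcium rise in TRHR cells, fluo-8 dye, kinetic FDSS fluorescence at 1 s/cycle following a 10-cycle baseline. Cells cultured overnight before dye loading (30 min–1.5 h, RT).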
Also: 0% is about no effect.

Thyrotropin-releasing hormone receptor (Homo sapiens), sequence (P34981 whole entry, looked up): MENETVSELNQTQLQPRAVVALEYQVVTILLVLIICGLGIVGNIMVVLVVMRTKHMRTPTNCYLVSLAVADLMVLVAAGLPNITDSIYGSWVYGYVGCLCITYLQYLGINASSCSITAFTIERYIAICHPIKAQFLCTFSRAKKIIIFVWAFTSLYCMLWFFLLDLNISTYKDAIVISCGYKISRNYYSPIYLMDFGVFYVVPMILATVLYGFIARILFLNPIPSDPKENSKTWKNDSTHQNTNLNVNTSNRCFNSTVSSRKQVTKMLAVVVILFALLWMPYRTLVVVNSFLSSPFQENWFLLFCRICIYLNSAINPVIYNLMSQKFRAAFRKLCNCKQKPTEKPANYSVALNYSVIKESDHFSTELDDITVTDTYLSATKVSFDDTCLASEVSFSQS

| Compound | activation |
| --- | --- |
| Cc1cccc(N2CCN(c3c(CN4CCCC4)c(=O)oc4ccccc34)CC2)c1C | 0.139% |
| Cc1ccc(NC(=O)c2oc3ccc(S(=O)(=O)N4CCCCC4)cc3c2C)cc1Cl | 1.26% |
| O=S(=O)(c1ccc(Br)cc1)c1nnn2c1nc(N1CCOCC1)c1sccc12 | -0.0076% |
| CC(C)CNc1ncnc2c1nnn2C | -0.593% |
| COc1ccc(-n2ccn(CC(=O)Nc3ccc(C)c(C)c3)c(=O)c2=O)cc1OC | 0.851% |
| Cc1cc2c(s1)c1cnn(Cc3cc(F)c(Cl)cc3Cl)c(=O)c1n2C | 0.185% |
| COc1cc2ccccc2cc1C(=O)Nc1cccc(-c2nc3ccccc3o2)c1 | 0.963% |
| CCNS(=O)(=O)c1ccc(NC(=O)CSc2nc(-c3ccco3)cc(C(F)(F)F)n2)cc1 | -0.0767% |
| Cc1c(Cl)cccc1NC(=O)N1CCN(C(=O)c2nsc3ccccc23)CC1 | -1.09% |
| CCOC(=O)c1c(C)oc2nc(C)nc(N3CCN(c4ccc(OC)cc4)CC3)c12 | -1% |
| Cc1ccccc1NC(=O)c1cc2c([nH]c1=O)CC(C)(C)CC2=O | 1.28% |
| COc1cc(/C=C(\C#N)c2nc3ccccc3[nH]2)ccc1O | 33.3% (active) |
| COc1ccc(NC(=O)CSc2nc3ccccc3n2CC(=O)N2CCCCC2C)cc1 (stereo unspecified) | -0.312% |
| O=C(Cc1ccc(Cl)cc1)NCC(c1cccs1)S(=O)(=O)c1ccc(Cl)cc1 (stereo unspecified) | -0.0259% |
| O=C(CCCCCn1c(=O)[nH]c2ccccc2c1=O)NCCc1c[nH]c2ccccc12 | -0.335% |
| Cc1ccc(S(=O)(=O)c2cn(Cc3ccccc3)c3cc(N4CCCC4)c(F)cc3c2=O)c(C)c1 | 0.661% |
| COc1ccc(CNC(=O)c2cc3c(-c4ccccc4F)nn(C)c3s2)c(OC)c1 | -0.894% |
| CNC(=O)c1ccc(-c2nc(CN3CCc4ccccc43)c(C)o2)cc1 | -1.17% |
| O=C1CC(c2nnc(Cc3ccc(Cl)cc3)o2)CN1c1ccccc1 (stereo unspecified) | -0.928% |
| CCOC(=O)c1[nH]c2ccc(C)cc2c1N=C(C)N(C)C | 32.1% (active) |
| COC(=O)c1ccccc1NC(=O)c1cc(-c2ccccc2O)no1 | -0.321% |

| Compound | activation |
| --- | --- |
| COc1ccc(CNC(=O)Cn2nnc(-c3ccccc3F)n2)cc1 | -0.359% |
| CCCN(CCC)c1nc2c(C)cccn2c(=O)c1/C=C1/SC(=S)N(Cc2ccco2)C1=O | 12% |
| CCCCN1C(=O)c2[nH]nc(-c3ccccc3O)c2C1c1cccc(OCc2ccccc2)c1 (stereo unspecified) | 0.132% |
| CCN(c1ccc(Cl)cc1)S(=O)(=O)c1nnc(NC(=O)c2ccco2)s1 | -0.115% |
| COCCn1c(CCC(=O)Nc2cc(C)ccc2C)nc2cccnc21 | -1.95% |
| Cc1ccc(CNC(=O)CCNS(=O)(=O)c2ccc3c(c2)oc(=O)n3C)cc1 | -0.309% |
| Cc1ccc(C(=O)NC2CCN(C#N)CC2)cc1 | 0.438% |
| Cc1nn(C)cc1N1C(=O)c2cccc3c(N)ccc(c23)C1=O | 172% (active) |
| COC1=C/C(=C/c2c(N)n3nc(CC(=O)N4CCOCC4)sc3nc2=O)C=CC1=O | 15.5% |
| O=C1CCN(Cc2ccc([N+](=O)[O-])cc2)CCN1[C@H](CO)Cc1ccccc1 | 1.11% |
| CN1CCOc2cc(S(=O)(=O)N3CCN(S(=O)(=O)c4c(F)cccc4F)CC3)cnc21 | -0.448% |
| O=C(NCCc1ccccc1)C(=O)NCC(c1ccco1)S(=O)(=O)c1ccccc1 (stereo unspecified) | -0.0493% |
| O=[S+]([O-])(c1ccc(OC(F)(F)F)cc1)N1CCN([S+](=O)([O-])c2ccc3c(c2)OCCO3)CC1 | -0.283% |
| CCN(CC)c1ccc2cc(C(N)=O)/c(=N\NC(=O)c3ccncc3)oc2c1 | 81.7% (active) |
| CCOc1ccc2nc(N3CCC(C(=O)Nc4cc(C)ccc4C)CC3)sc2c1 | -0.106% |
| O=S(=O)(c1ccc(Br)cc1)c1nnn2c1nc(NC1CCCCCC1)c1sccc12 | -0.704% |
| N#C/C(=C/c1ccc(N2CCCCC2)o1)C(=O)NCCc1c[nH]c2ccccc12 | 43.2% (active) |
| COc1ccc(-n2c(SCC(=O)Nc3ccc(Cl)c(C)c3)nc3n[nH]c(C)c3c2=N)cc1 | 0.481% |
| Cc1nc2ccc(S(=O)(=O)N(CC(=O)Nc3ccc(F)cc3)Cc3ccccc3)cc2s1 | -0.726% |
| COc1cc(Br)cc2cc(S(=O)(=O)c3ccccc3)c(=O)oc12 | 0.456% |
